PubChem BioAssay (EPA / NIEHS)
Active and inactive are the calls of the source. The calls were made as follows: active = hit-call score of the fitted dose curve at least 0.9, where 1 is the maximum; inactive = score below 0.9.

Experiment: Tanguay_ZF_120hpf_BRN: Oregon State University Tanguay Lab 120 Hour Post-fertilization zebrafish Assay for Brain Region Malformation (AID 2284402)
Protocol: Tanguay_ZF_120hpf is a whole embryo, multiplexed endpoint assay using zebrafish larvae exposed for 120 hours post fertilization on a 96-well plate.Tanguay_ZF_120hpf_BRN is one of one assay component(s) measured or calculated from the Tanguay_ZF_120hpf assay. It is designed to make measurements of zebrafish development as detected with brightfield microscopy of developing zebrafish embryos.Data from the assay component Tanguay_ZF_120hpf_BRN was analyzed into 1 assay endpoints. This assay endpoint, Tanguay_ZF_120hpf_BRN, was analyzed in the positive analysis fitting direction relative to DMSO as the negative control and baseline of activity. Using a type of morphology reporter, gain-of-signal activity can be used to understand changes in developmentals as they relate to the whole embryo. To generalize the intended target to other relatable targets, this assay endpoint is annotated to the zebrafish development intended target family, where the subfamily is brain morphogenesis.
Zebrafish husbandry: Tropical 5D wild-type adult zebrafish were housed in at an approximate density of 1000 per 100 gallon tank at the Sinnhuber Aquatic Research Laboratory, Oregon State University, Corvallis, OR. Each tank was kept at standard laboratory conditions of 28C on a 14-h light/10-h dark photoperiod in fish water consisting of reverse osmosis water supplemented with a commercially available salt (Instant Ocean). Spawning funnels were placed into the tanks the night prior, and embryos were collected and staged. To increase bioavailability, the chorion was enzymatically removed using pronase (63.6mg/ml, >/= 3.5U/mg, Sigma-Aldrich: P5147) at 4 hours post fertilization (hpf) using a custom automated dechorionator.Chemical exposures: Six hpf dechorionated embryos were placed 1 embryo per well in a 96-well plate prefilled with 90 ul of EM using automated embryo placement systems (AEPS). Ten microliters of each row of dilution plate 2 was added to 2 exposure plates. The final DMSO concentration used was 0.64% (vol/vol). Thirty-two embryos were also exposed to 5uM trimethyltin chloride (positive control). Plates were sealed to prevent evaporation and foil covered to reduce light exposure and kept in a 28C incubator. Embryos were statically exposed until 120 hpf. At 24 hpf, embryos were assessed for photomotor response using a custom photomotor response analysis tool (PRAT) and for developmental toxicity endpoints (MO24: mortality at 24 hpf, DP: developmental progression, SM: spontaneous movement, and NC: notochord distortion). At 120 hpf, locomotor activity was measured using Viewpoint Zebralab and assessed for 13 endpoints. Zebrafish acquisition and analysis program (ZAAP), a custom program designed to inventory, acquire, and manage zebrafish data, was used to collect developmental endpoints as either present or absent (i.e., binary responses were recorded). If mortality occurred for an embryo (at either 24 or 120 hpf), the non-mortality endpoints were not measured.

SMILES | outcome
O=C(O)C=CC(F)(C(F)(F)F)C(F)(F)F | inactive
O=C(O)C(F)(OC(F)(F)C(F)(F)C(F)(F)F)C(F)(F)F (centres undefined) | inactive
O=C(O)C(F)(F)OC(F)(F)C(F)(F)OC(F)(F)F | inactive
OCC(F)(F)OC(F)(F)C(F)(F)OC(F)(F)C(F)(F)OC(F)(F)F | inactive
O=S(=O)(F)C(F)(F)C(F)(F)C(F)(F)C(F)(F)C(F)(F)C(F)(F)C(F)(F)C(F)(F)F | inactive
O=C(O)C(F)(F)OC(F)(F)C(F)(F)OC(F)(F)C(=O)O | inactive
CC(O)C(F)(F)C(F)(F)F (centres undefined) | inactive
NC(=O)C(F)(F)C(F)(F)F | inactive
C=CC(=O)OCC(F)(F)C(F)F | inactive
FC(F)(F)C(F)(C(F)(F)F)C(F)(F)C(F)(F)CC1CO1 (centres undefined) | inactive
OCC(F)(F)OC(F)(F)C(F)(F)OC(F)(F)C(F)(F)OC(F)(F)CO | inactive
COC(=O)C(F)(F)C(F)(F)OC(F)(C(F)(F)F)C(F)(F)OC(F)=C(F)F (centres undefined) | inactive
OCC(F)(F)OC(F)(F)C(F)(F)OC(F)(F)CO | inactive
O=C(O)C(F)(F)C(F)(F)C(=O)O | inactive
